# Measured values published in PubChem BioAssay (Tox21).
# Several values for one entry are separate records, joined by “and”; a condition that tells them apart may be missing. Equal values may be shown once. Results filed as inconclusive are left out. Entries that show only a call come without a potency. Some compounds were tested as several samples or in several runs, with calls that do not always agree. Activity calls are given as the source filed them. Unless noted, the call rests on the fitted dose curve; in most records, active means well fitted curve in the direction sought with a large enough effect in the repeat runs; inconclusive means weak or mixed curves; inactive means no such curve, though single readings can be large; an effect the other way counts as inactive or inconclusive.
# Tests used:
# [1] = qHTS assay to test for compound auto fluorescence at 535 nm (green) in HEK293 cells (AID 720680)
# [2] = qHTS assay to test for compound auto fluorescence at 460 nm (blue) in HEK293 cell free culture (AID 720681)
# Method in brief: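 Compounds were added to cell-free DMEM with 10% FBS and fluorescence read directly. The blue channel used 405 nm excitation and 460 nm emission, with triamterene as the reference fluorophore.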
# [3] = qHTS assay to test for compound auto fluorescence at 535 nm (green) in HEK293 cell free culture (AID 720682)
# Method in brief: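 Steps: dispense DMEM/10% FBS into empty wells; pin in compound or DMSO; measure fluorescence at 485/535 nm. Values are fluorescein equivalents.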
# [4] = qHTS assay to test for compound auto fluorescence at 590 nm (red) in HEK293 cell free culture (AID 720683)
# Method in brief: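 Cell-free wells of DMEM with 10% FBS received compound, and intrinsic fluorescence was read at excitation/emission 540/590 nm. Values expressed as equivalence to Rose Bengal sodium.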
# [5] = qHTS assay to test for compound auto fluorescence at 590 nm (red) in HepG2 cell free culture (AID 720684)
# Method in brief: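 Auto fluorescence equivalency versus Rose Bengal sodium, red channel Ex/Em 540/590 nm; compounds in cell-free MEM/10% FBS; DMSO vehicle control.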
# [6] = qHTS assay to test for compound auto fluorescence at 460 nm (blue) in HepG2 cell free culture (AID 720685)
# Method in brief: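 Cell-free plates of MEM plus 10% FBS received 23 nL compound or DMSO vehicle; blue-channel (405/460 nm) intensity scored against triamterene as reference fluorophore.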
# [7] = qHTS assay to test for compound auto fluorescence at 535 nm (green) in HepG2 cell free culture (AID 720686)
# [8] = qHTS assay to test for compound auto fluorescence at 460 nm (blue) in HepG2 cells (AID 720687)
# Method in brief: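 HepG2 cells in MEM with 10% FBS, attached overnight at 37 C, were exposed to compound or DMSO for 1 hr at 37 C, 5% CO2. Blue fluorescence was read at 405/460 nm, with triamterene as reference fluorophore.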
# [9] = target: Glucocorticoid receptor (Homo sapiens) (UniProt P04150); assay: qHTS assay to identify small molecule agonists of the glucocorticoid receptor (GR) signaling pathway (AID 720691; active means well fitted activation curve with a large enough effect in the signal ratio in the repeat runs, not every such curve was filed as active; the % refers to the signal ratio; further: potency means the concentration at half of the fitted maximal effect)
# Chain of Glucocorticoid receptor (Homo sapiens) (P04150 whole entry, looked up): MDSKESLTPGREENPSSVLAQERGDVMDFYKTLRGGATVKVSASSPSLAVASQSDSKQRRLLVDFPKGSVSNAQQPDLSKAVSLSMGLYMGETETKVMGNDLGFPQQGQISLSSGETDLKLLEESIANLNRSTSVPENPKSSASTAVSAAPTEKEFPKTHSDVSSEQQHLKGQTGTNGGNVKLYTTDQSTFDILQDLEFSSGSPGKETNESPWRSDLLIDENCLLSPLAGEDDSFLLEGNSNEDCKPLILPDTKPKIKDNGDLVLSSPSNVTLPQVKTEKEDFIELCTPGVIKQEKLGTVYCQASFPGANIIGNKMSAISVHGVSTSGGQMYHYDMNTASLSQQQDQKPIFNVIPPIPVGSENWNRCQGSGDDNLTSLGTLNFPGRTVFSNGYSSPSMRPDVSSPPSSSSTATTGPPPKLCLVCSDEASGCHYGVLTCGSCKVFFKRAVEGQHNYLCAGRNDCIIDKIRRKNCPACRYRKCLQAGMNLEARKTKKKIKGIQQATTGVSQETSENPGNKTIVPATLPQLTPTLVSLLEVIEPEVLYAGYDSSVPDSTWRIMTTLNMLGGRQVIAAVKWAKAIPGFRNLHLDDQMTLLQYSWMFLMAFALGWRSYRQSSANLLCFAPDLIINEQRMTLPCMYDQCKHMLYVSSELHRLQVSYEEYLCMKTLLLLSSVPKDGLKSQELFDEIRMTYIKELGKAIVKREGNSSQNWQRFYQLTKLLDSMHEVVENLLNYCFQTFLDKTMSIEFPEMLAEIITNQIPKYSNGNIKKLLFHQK
# Method in brief: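 HeLa GR-bla reporter line; cells pre-incubated 4 h, compound in DMSO 18 h at 37 C; LiveBLAzer B/G FRET substrate 2 h RT; fluorescence intensity read-out.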
# [10] = qHTS assay to identify small molecule antagonists of the glucocorticoid receptor (GR) signaling pathway - cell viability counter screen (AID 720693); further: nearly all actives have a fitted effect of over 55% in size; further: potency means the concentration at half of the fitted maximal effect
# [11] = qHTS assay for identifying genotoxic compounds that show differential cytotoxicity against isogenic chicken DT40 cell lines with known DNA damage response pathways - Rev3 mutant cell line (AID 743014); further: nearly all actives have a fitted effect of over 55% in size; further: potency means the concentration at half of the fitted maximal effect
# [12] = qHTS assay for identifying genotoxic compounds that show differential cytotoxicity against isogenic chicken DT40 cell lines with known DNA damage response pathways - Rad54/Ku70 mutant cell line (AID 743015); further: nearly all actives have a fitted effect of over 60% in size; further: potency means the concentration at half of the fitted maximal effect
# [13] = qHTS assay to identify small molecule antagonists of the androgen receptor (AR) signaling pathway - cell viability counter screen (AID 743033; further: nearly all actives have a fitted effect of over 45% in size; further: potency means the concentration at half of the fitted maximal effect)
# [14] = target: Androgen receptor (Homo sapiens) (UniProt P10275); assay: qHTS assay to identify small molecule antagonists of the androgen receptor (AR) signaling pathway (AID 743035; active means well fitted inhibition curve with a large enough effect in the signal ratio in the repeat runs, not every such curve was filed as active; the % refers to the signal ratio; further: potency means the concentration at half of the fitted maximal effect)
# Chain of Androgen receptor (Homo sapiens) (P10275 whole entry, looked up): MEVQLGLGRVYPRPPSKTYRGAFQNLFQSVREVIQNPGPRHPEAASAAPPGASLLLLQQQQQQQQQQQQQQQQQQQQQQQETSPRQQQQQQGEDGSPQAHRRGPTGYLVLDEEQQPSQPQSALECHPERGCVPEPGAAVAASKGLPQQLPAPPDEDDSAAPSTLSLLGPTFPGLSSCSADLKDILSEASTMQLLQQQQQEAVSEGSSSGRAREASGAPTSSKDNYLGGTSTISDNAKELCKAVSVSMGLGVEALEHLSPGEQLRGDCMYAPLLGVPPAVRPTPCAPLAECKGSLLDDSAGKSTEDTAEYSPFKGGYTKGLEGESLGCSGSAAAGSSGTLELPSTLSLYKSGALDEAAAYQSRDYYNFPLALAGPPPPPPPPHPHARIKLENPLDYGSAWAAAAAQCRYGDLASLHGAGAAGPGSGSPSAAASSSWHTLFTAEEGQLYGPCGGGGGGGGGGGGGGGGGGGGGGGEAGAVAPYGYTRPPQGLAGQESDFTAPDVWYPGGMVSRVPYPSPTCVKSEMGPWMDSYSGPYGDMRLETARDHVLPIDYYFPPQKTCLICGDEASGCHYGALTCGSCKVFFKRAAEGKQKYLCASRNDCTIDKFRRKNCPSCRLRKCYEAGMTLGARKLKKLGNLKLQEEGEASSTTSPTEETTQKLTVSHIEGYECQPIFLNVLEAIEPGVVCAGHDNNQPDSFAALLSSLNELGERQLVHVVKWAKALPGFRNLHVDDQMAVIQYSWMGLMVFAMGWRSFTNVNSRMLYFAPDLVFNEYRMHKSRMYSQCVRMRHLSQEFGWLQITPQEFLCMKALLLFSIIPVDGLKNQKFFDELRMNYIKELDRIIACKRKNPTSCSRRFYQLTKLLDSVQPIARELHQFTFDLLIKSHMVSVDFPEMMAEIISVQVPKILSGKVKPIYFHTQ
# Method in brief: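 AR-bla HEK293 reporter cells; 4 h settle at 37C/5% CO2; compound + R1881 agonist, 16 h at 37C; LiveBLAzer B/G FRET substrate 2 h RT; fluorescence intensity read. qHTS format.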
# [15] = target: Androgen receptor (Homo sapiens) (UniProt P10275); assay: qHTS assay to identify small molecule agonists of the androgen receptor (AR) signaling pathway (AID 743036; active means well fitted activation curve with a large enough effect in the signal ratio in the repeat runs, with a control signal flat, not every such curve was filed as active; the % refers to the signal ratio)
# Method in brief: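 Reporter line: GeneBLAzer AR-UAS-bla-GripTite (HEK293). Steps: plate cells, 4 h rest, add compounds, 16 h at 37C, add LiveBLAzer B/G substrate, 2 h at RT, read fluorescence.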
# [16] = target: Androgen receptor (Homo sapiens) (UniProt P10275); assay: qHTS assay to identify small molecule agonists of the androgen receptor (AR) signaling pathway using the MDA cell line (AID 743040; further: nearly all actives have a fitted effect of over 20% in size)
# Method in brief: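 Testing was done with the MDA-kb2 AR-luc line, a human breast carcinoma stably transfected with MMTV-luciferase containing AR and GR response elements. Cells were exposed 16 h at 37C before ONE-Glo luminescence detection.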
# [17] = qHTS assay to identify small molecule antagonists of the androgen receptor (AR) signaling pathway using the MDA cell line - cell viability counter screen (AID 743041; further: nearly all actives have a fitted effect of over 45% in size; further: potency means the concentration at half of the fitted maximal effect)
# Method in brief: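 Compound exposure lasted 16 h at 37C in MDA-kb2 AR-luc cells stimulated with R1881. Protease-based CellTiter-Fluor reagent was applied for the final 30 min and fluorescence measured.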
# [18] = target: Glucocorticoid receptor (Homo sapiens) (UniProt P04150); assay: qHTS assay to identify small molecule antagonists of the glucocorticoid receptor (GR) signaling pathway (AID 720692; active means well fitted inhibition curve with a large enough effect in the signal ratio in the repeat runs, not every such curve was filed as active; the % refers to the signal ratio)
# Method in brief: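 Read-out: beta-lactamase FRET substrate fluorescence, 2 h at room temperature, in HeLa cells stably carrying a GRE-driven bla reporter. Compounds were co-incubated with 5 nM dexamethasone agonist (final) for 18 h at 37 C.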
# [19] = qHTS assay for identifying genotoxic compounds that show differential cytotoxicity against isogenic chicken DT40 cell lines with known DNA damage response pathways - wild type cell line (AID 743012); further: nearly all actives have a fitted effect of over 60% in size; further: potency means the concentration at half of the fitted maximal effect
# Method in brief: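 CellTiter-Glo luminescence readout of viability in wild type DT40 cells after 40 h compound exposure at 37 C/5% CO2; 300 cells/well; reagent incubated 30 min at room temperature before reading.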
# [20] = target: Androgen receptor (Homo sapiens) (UniProt P10275); assay: qHTS assay to identify small molecule antagonists of the androgen receptor (AR) signaling pathway using the MDA cell line (AID 743042; further: nearly all actives have a fitted effect of over 55% in size; further: potency means the concentration at half of the fitted maximal effect)
# Method in brief: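 MDA-kb2 breast carcinoma cells carrying MMTV-luciferase (AR/GR responsive) were co-treated with compounds and the agonist R1881 for 16 h at 37C. Inhibition read as ONE-Glo luminescence; CellTiter-Fluor fluorescence measured in parallel for cytotoxicity.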
Structure (SMILES),Potency [1],Potency [2],Potency [3],outcome [4],outcome [5],Potency [6],Potency [7],Potency [8],Potency [9],Potency [10],Potency [11],Potency [12],Potency [13],Potency [14],Potency [15],outcome [16],Potency [17],Potency [18],Potency [19],Potency [20]
Cc1ccc(S(=O)(=O)Oc2ccc(N=Nc3ccc(-c4ccc(N=Nc5c(O)ccc6cc(S(=O)(=O)O)cc(S(=O)(=O)O)c56)c(C)c4)cc3C)cc2)cc1,inactive,inactive,inactive,inactive,inactive,inactive,inactive,inactive,inactive,inactive,27.4 µM (active) and 17.8 µM (active),54.7 µM (active) and 11.2 µM (active),inactive,inactive,inactive,inactive,54.7 µM (active) and 35.5 µM (active),,,
NC(=Nc1ccccc1)Nc1ccccc1,inactive,inactive,inactive,inactive,inactive,inactive,inactive,inactive,inactive,inactive,inactive and 42 µM (active),,inactive,,,,inactive,inactive,,
CCCCCCCCCCCCc1ccccc1O,inactive,inactive,inactive,inactive,inactive,inactive,inactive,inactive,,21.6 µM (active) and 21.9 µM (active),7.59 µM (active) and 24.3 µM (active),12 µM (active) and 27.3 µM (active),24.2 µM (active) and 38.9 µM (active),21.6 µM (active),,inactive,inactive,,12 µM (active) and 30.6 µM (active),54.5 µM (active)
N[C@@H]1CONC1=O,inactive,inactive,inactive,inactive,inactive,inactive,inactive,inactive,inactive,,inactive,inactive,inactive,,,,inactive,,inactive,
Cc1cc(C2(c3cc(C)c(O)cc3C)OS(=O)(=O)c3ccccc32)c(C)cc1O,inactive,inactive,inactive,inactive,inactive,inactive,inactive,inactive,inactive,inactive,inactive,inactive,inactive,,,,30.6 µM (active),,inactive,
CCc1cc(C(C)(C)C)c(O)c(C(C)(C)C)c1,inactive,inactive,inactive,inactive,inactive,inactive,inactive,inactive,inactive,inactive,inactive and 15.4 µM (active),,inactive,,,,inactive,inactive,,
Cc1cc(OCCOCC[N+](C)(C)Cc2ccccc2)ccc1C(C)(C)CC(C)(C)C,inactive,inactive,inactive,inactive,inactive,inactive,inactive,inactive,,21.3 µM (active) and 17.3 µM (active),1.19 µM (active) and 682 nM (active),1.06 µM (active) and 765 nM (active),16.9 µM (active) and 15.4 µM (active),,,inactive,24.2 µM (active),,841 nM (active) and 1.21 µM (active),18.8 µM (active) and 12.1 µM (active)
C[N+]1([O-])CCOCC1,inactive,inactive,inactive,inactive,inactive,inactive,inactive,inactive,inactive,,inactive,inactive,inactive,,,,inactive,,inactive,
[Cl][In]([Cl])[Cl],inactive,inactive,inactive,inactive,inactive,inactive,inactive,inactive,inactive,inactive,inactive,,inactive,,,,inactive,,inactive,
CC(=O)OCC1=C(C(=O)O)N2C(=O)[C@@H](NC(=O)Cc3cccs3)[C@H]2SC1,inactive,inactive,inactive,inactive,inactive,inactive,inactive,inactive,inactive,inactive,,inactive,inactive,,,,inactive,inactive,,
CC(COc1ccccc1)N(CCCl)Cc1ccccc1 (stereo unspecified),inactive,inactive,inactive,inactive,inactive,inactive,inactive,inactive,inactive,inactive,13.3 µM (active) and 34.7 µM (active) and 5.45 µM (active),23.7 µM (active) and 15.4 µM (active),inactive,,,,inactive,,21.1 µM (active) and 27.3 µM (active),
CN1C(=O)c2ccc([N+](=O)[O-])cc2C1=O,inactive,inactive,inactive,inactive,inactive,inactive,inactive,inactive,,inactive,inactive,inactive,inactive,inactive,inactive,inactive,inactive,,inactive,inactive
CCC(C)(C)C(=O)O[C@H]1C[C@@H](C)C=C2C=C[C@H](C)[C@H](CC[C@@H]3C[C@@H](O)CC(=O)O3)[C@H]21,inactive,inactive,inactive,inactive,inactive,inactive,inactive,inactive,6.44 µM (active) and inactive,inactive,154 nM (active),,inactive,,,,inactive,,2.17 µM (active),
